Results on 40 compounds are retold here after PubChem BioAssay (NCATS).

The structures appear in SMILES notation. Inconclusive results are not listed. A number with no mark means an inactive call. Calls of active or inactive are those of the source. The call rests on the fitted dose curve; in most records, active means well fitted cell-killing curve with a large enough effect; inconclusive means small, poorly fitted or top-dose-only effect; inactive means flat fitted curve, though single readings scatter.
Potency means the concentration at half of the fitted maximal effect.

This assay can be described thus: Cell Viability - LYMP2-022 (AID 987). Further: nearly all actives have a fitted effect of over 55% in size.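 On viability change, negative = cytotoxic: 0% = DMSO alone and full effect = tetraoctylammonium bromide at 92 µM.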 As to conditions: LYMP2-022 lymphoblastoid cell viability; series mostly up to 92.2 µM; viability change, negative = cytotoxic: at the top concentration. The text has this: NIH Chemical Genomics Center [NCGC]
NIH Molecular Libraries Screening Centers Network [MLSCN]
National Institutes of Environmental Health Sciences [NIEHS]
National Toxicology Program [NTP]
We have developed a 1536-well cell-based assay for quantitative high throughput screening (qHTS) against a number of cell lines to determine in vitro cytotoxicity of small molecules. This particular assay uses a human lymphoblastoid cell line (LYMP2-022) purchased from Coriell Institute for Medical Research.
NCGC Assay Protocol Summary:
The CellTiter-Glo luminescent cell viability assay (Promega) is a homogeneous method to measure the number of viable cells in culture. The end point readout of this assay is based on quantitation of intracellular ATP, an indicator of metabolic activity, using the luciferase reaction. Luciferase catalyzes the oxidation of beetle Luciferin to oxyluciferin and light in the presence of ATP. The luminescent signal is proportional to amount of ATP present.
Using the CellTiter-Glo luminescent cell viability assay, the amount of cellular ATP was measured in the lymphoblastoid cell line with complete culture medium following compound treatment for 24 hours. The assay was performed in opaque white Kalypsys 1536-well plates. In the screen, tetraoctylammonium bromide was used as positive control. Library compounds were measured for their ability to cause acute toxicity in the cell line, as reflected by a decrease in intracellular ATP levels, in a concentration-dependent manner. […] AC50 values were determined from concentration-response data modeled with the standard Hill equation.
qHTS protocol for CellTiter Glo lymphoblastoid cellular assay
[Step] [Parameter] [Value] [Description]
1. Reagent; 5 uL; 2500 lymphoblastoid cells/well
2. Time; 5 hr; 37 C incubation
4. Controls; 23 nL; Tetraoctylammonium bromide 6.4pM to 92 uM
5. Time; 24 hr; 37 C incubation
6. Reagent; 5 uL; CellTiter Glo reagent
7. Time; 30 min; Room Temperature
8. Detection; Luminescence; Viewlux plate reader
Keywords: cell viability, cytotoxicity, lymphoblastoid cell line, luminescence, NTPHTS, NTPHTS_NCGC, NIEHS, DSSTox, MLSMR, MLSCN, NIH Roadmap, qHTS, NCGC
For the compound `C=C(C)C(=O)OCC(C)O` (stereo not given), the “viability change, negative = cytotoxic” value is -22.4%.

In the case of `O=[N+]([O-])c1ccc2nc[nH]c2c1`, the “viability change, negative = cytotoxic” value is -14.8%. With `Cc1cccc(C(=O)O)c1`, the “viability change, negative = cytotoxic” value was -14.4%. Turning to `Cc1ccc2nc(-c3ccc(N)cc3)sc2c1S(=O)(=O)O`, the “viability change, negative = cytotoxic” value is -7.19%.

Consider `Cc1ccc(N(C)C)cc1`, for which the “viability change, negative = cytotoxic” value is 2.29%. Take `O=Cc1ccc(CO)o1`: the “viability change, negative = cytotoxic” value was -24.1%. In the case of `C=Cc1ccccc1C=C`, the “viability change, negative = cytotoxic” value was -8.11%. Consider `OC1CCCC1`, for which the “viability change, negative = cytotoxic” value is 0.685%.

As for `Nc1cc([N+](=O)[O-])ccc1C(=O)O`, the “viability change, negative = cytotoxic” value was -1.74%. For the compound `CC(C)(C)OCC1CO1` (stereo not given), the “viability change, negative = cytotoxic” value is -7.65%.

As to `CC/C=C1/OC(=O)c2ccccc21`, the “viability change, negative = cytotoxic” value is -9.71%.

As to `Cc1ccc2ccccc2c1[N+](=O)[O-]`, the “viability change, negative = cytotoxic” value is -8.44%.

Regarding `CC1(N)CCC(C(C)(C)N)CC1` (stereo not given), the “viability change, negative = cytotoxic” value was 5.88%.

`Oc1cccc(Nc2ccccc2)c1`: the “viability change, negative = cytotoxic” value is -8.07%. In the case of `NC(=O)c1ccccc1[N+](=O)[O-]`, the “viability change, negative = cytotoxic” value is -5.91%. On to `CC=C(Cl)Cl`, for which the “viability change, negative = cytotoxic” value is 1.33%. As to `COc1ccc(OC)cc1`, the “viability change, negative = cytotoxic” value is 7.05%. Still for that read-out and setting: as for `CCCCN(CCO)CCCC`, the figure is -14.1%. For the compound `Cc1ccccc1C(=O)O`, the “viability change, negative = cytotoxic” value was -19.5%. For the compound `CCCCCCCCCCCCC1CO1` (stereo not given), the “viability change, negative = cytotoxic” value was -11.7%. In the case of `CC=O`, the “viability change, negative = cytotoxic” value is 0.727%. As to `COCCOC(=O)c1ccccc1C(=O)OCCOC`, the “viability change, negative = cytotoxic” value is -19.4%. On to `O=C(Cl)c1c(Cl)cccc1Cl`, for which the “viability change, negative = cytotoxic” value was -4.23%. Turning to `Nc1nc(CC(=O)O)cs1`, the “viability change, negative = cytotoxic” value was 1.67%. As to `Nc1cc(S(=O)(=O)O)ccc1O`, the “viability change, negative = cytotoxic” value was 4.54%. The same measure, in the same setting: as for `Nc1cccc(C(F)(F)F)c1`, the figure is 2.55%; as for `Cc1ccccc1C#N`, -4.31%. As for `O=C(O)c1cccc([N+](=O)[O-])c1`, the “viability change, negative = cytotoxic” value was -13.6%.

Consider `CC/C(C)=N/O`, for which the “viability change, negative = cytotoxic” value is -5.43%. On to `O=C(O)c1ccc(Cl)cc1Cl`, for which the “viability change, negative = cytotoxic” value was -3.65%. With `COC(=O)c1ccccc1`, the “viability change, negative = cytotoxic” value was 1.95%. Still for that read-out and setting: to `CC(C)N(C)C` belongs -2.05%. Turning to `CC1=C(/C=C/C(C)=C/C=C/C(C)=C\C=O)C(C)(C)CCC1`, the Potency is 39.8 µM (active). For the compound `CN(C)CCCCl`, the “viability change, negative = cytotoxic” value was 3.72%.

As to `O=C(O)c1cccc(Cl)c1Cl`, the “viability change, negative = cytotoxic” value is -8.59%. For the compound `CCCCCO`, the “viability change, negative = cytotoxic” value is -6.44%. The same measure, in the same setting: as for `C/C=C1\CC2C=CC1C2` (stereo not given), the figure is -10.9%; as for `O=C(O)c1ccccc1[N+](=O)[O-]`, -1.36%; as for `O=C(O)CNC(=O)c1ccc([N+](=O)[O-])cc1`, 0.715%. For the compound `O=Cc1ccc(C(=O)O)cc1`, the “viability change, negative = cytotoxic” value was -10.7%.
